Mtb bLac sens: beta-lactam sensitization of Mtb H37Rv; M. tuberculosis H37Rv growth with meropenem, percent inhibition; inhibition, % at 25 µM; 330,000 compounds, 0.27% hits; AID 434955; call rule not given here;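 further: growth measured after seven days incubation then overnight dye step; 0% = bacteria only wells and 100% = bacteria with antibiotic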
SSB-PriA inh: blocks PriA binding to SSB C-terminal tail; AlphaScreen SSBct-PriA binding, biotinylated peptide; inhibition, % at 33 µM; 430,000 compounds, 0.6% hits; AID 1272365; in the data active means inhibition mostly above about 37%, no sharp cut-off; inactive means mostly below about 20%;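 further: plate controls were negative control peptide for no effect and reference peptide for full effect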
Rv3671c inh: Rv3671c (M. tuberculosis) protease inhibition; AID 2606; inhibition, % at 5.96 µM; 320,000 compounds, 0.048% hits; P9WHR9; in the data active means inhibition above about 38%;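 further: extracellular domain of Rv3671c used as enzyme; 0% = enzyme with DMSO and 100% = no enzyme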
Mtb UGM inh: inhibitors of M. tuberculosis UDP-galactopyranose mutase; P9WIQ1; purified UGM, fluorescence polarization probe displacement; AID 504406; inhibition, % at 10 µM; 320,000 compounds, 0.06% hits; in the data active means inhibition above about 10%, passing the limit was not always enough
Target sequence (P9WIQ1 whole entry, looked up): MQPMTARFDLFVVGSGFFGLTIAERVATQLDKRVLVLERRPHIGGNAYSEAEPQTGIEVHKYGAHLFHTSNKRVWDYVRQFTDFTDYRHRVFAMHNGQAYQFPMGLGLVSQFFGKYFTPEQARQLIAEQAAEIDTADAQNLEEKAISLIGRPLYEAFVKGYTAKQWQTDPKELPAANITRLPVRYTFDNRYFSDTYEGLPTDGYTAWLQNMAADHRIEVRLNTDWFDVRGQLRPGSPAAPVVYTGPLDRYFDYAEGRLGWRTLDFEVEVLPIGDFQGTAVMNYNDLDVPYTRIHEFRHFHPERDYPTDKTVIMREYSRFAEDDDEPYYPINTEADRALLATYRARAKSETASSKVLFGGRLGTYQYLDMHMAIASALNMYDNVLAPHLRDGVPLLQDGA
FBA Mtb inh: inhibits M. tuberculosis FBA enzyme | purified M. tuberculosis FBA, fluorescence read-out | P9WQA3 | AID 588726 | 360,000 compounds, 2.3% hits | inhibition, % at 1 µM; in the data active means inhibition above about 27%;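 further: 0% = vehicle and 100% = reference inhibitor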
GDH-TPI inh: counter-screen for M. tuberculosis FBA inhibitors: GDH-TPI coupled enzymes; GDH-TPI coupled enzyme counterscreen, NADH absorbance; inhibition, % at 4.8 µM; 360,000 compounds, 1.2% hits; in the data active means inhibition above about 30%;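 further: 0% = DMSO wells and 100% = wells lacking the enzyme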
Numbers without * were called inactive; i = inactive; ? = inconclusive; nt = not tested or not shown; + = active, no number. An excerpt weighted towards active compounds, which were near 3.2% of everything screened.

SMILES	Mtb bLac sens	SSB-PriA inh	Rv3671c inh	Mtb UGM inh	FBA Mtb inh	GDH-TPI inh
Cc1ccc2[nH]c3c(N4CCc5ccccc5C4)ncnc3c2c1	99	0	4	0	9	17
COc1cccc(CSc2nc(CC(=O)Nc3ccc(C(N)=O)cc3)cc(=O)[nH]2)c1	nt	-13	nt	nt	nt	nt
CN(C)c1ccc(C2=NN(S(C)(=O)=O)[C@H](c3ccc(Cl)cc3)C2)cc1	nt	7	nt	nt	nt	nt
O=C(NN=Cc1cccnc1)c1[nH]ncc1Br	nt	-10	nt	nt	nt	nt
COc1ccc(C=NNC(=O)c2[nH]ncc2Br)c(OC)c1	nt	-13	nt	nt	nt	nt
Cc1cc(C)cc(OCC(=O)NN=Cc2ccc([N+](=O)[O-])o2)c1	nt	1	nt	nt	nt	nt
COc1ccc2[nH]c(C(=O)N/N=C/c3ccc(O)cc3O)cc2c1	3	nt	nt	6	18	31*
Cc1c(C)c2ccc(OC(C)C(=O)NC3CC(C)(C)NC(C)(C)C3)cc2oc1=O (stereo not given)	4	-3	-5	-2	123*	12
CCOC(=O)c1sc(=S)[nH]c1C	nt	-19	nt	nt	-3	31*
Cc1ccc(OC2CCN(C(=O)Cc3ccc(SC(C)C)cc3)CC2)nn1	nt	4	nt	nt	nt	nt
COc1ccc(OC)c(C2CC(c3ccccc3)=NN2C(=S)Nc2ccccc2)c1 (stereo not given)	44	1	-5	0	-2	-1
Cn1ccc2cc(C(=O)Nc3nc(-c4ccccn4)cs3)ccc21	nt	110*	nt	nt	nt	nt
NS(=O)(=O)c1ccc(-c2ccc(/C=N/Nc3ccc(C(=O)O)cc3)o2)cc1	28	i	-9	-1	-2	34*
O=C(N/N=C/c1cc2c(cc1Br)OCO2)c1ccccn1	12	i	9	-2	4	31*
CN(/N=C/C=C/c1ccccc1)c1cc(=O)n(C)c(=O)[nH]1	?	nt	-7	2	-5	73*
O=c1oc2c(CN3CCN(CCO)CC3)c(O)ccc2cc1-c1ccccn1	6	1	11	-3	+	18
CN(Cc1ccccc1)c1nc(N)c([N+](=O)[O-])c(NCc2ccccc2)n1	8	15	-14	-1	-1	31*
Cc1cc(C(=O)N/N=C/c2ccc3c(c2)OCO3)c(C)o1	1	nt	10	-2	0	19
COc1ccccc1/C=C/C=N/n1c(-c2ccncc2)n[nH]c1=S	6	nt	3	0	-3	32*
O=C(CSc1ccc(-c2ccccn2)nn1)Nc1ccccc1Cl	nt	65*	nt	nt	nt	nt
CCOC(=O)N1CCc2c(sc(NC(=O)c3ccc(-c4nc5ccccc5s4)s3)c2C(=O)OC)C1	nt	-27	nt	nt	nt	nt
CCOc1ccc(C(=O)N[C@H](C(=O)NC2CCCCC2)C(C)C)cc1	nt	nt	nt	nt	-3	-4
Cc1ccccc1OCC(=O)OCC(=O)c1ccc(OCc2ccccc2)cc1	32	-58	2	0	4	1
CCOc1ccc(Nc2oc(-c3ccc(Cl)cc3)nc2C#N)cc1	28	5	0	2	2	9
CCS(=O)(=O)N1Cc2ccccc2CC1C(=O)OCC(=O)Nc1ccc(C)cc1 (stereo not given)	-8	2	-8	0	1	117*
SMILES	Mtb bLac sens	SSB-PriA inh	Rv3671c inh	Mtb UGM inh	FBA Mtb inh	GDH-TPI inh
c1ccc2c(c1)nc1n2CCN1	-14	-16	-1	0	-5	-6
Cc1ccc2sc(NNC(=O)c3nc4ccccc4s3)nc2c1C	nt	58*	nt	nt	nt	nt
Cc1ccnc2nc(C(=O)Nc3nc(-c4ccccn4)cs3)nn12	6	72*	-3	-1	2	6
COc1cc(/C=N/N=C(/N)c2nonc2N)cc(Br)c1OCc1ccccc1C	78	nt	-12	1	1	34*
CN(C)/C=N/c1sc2c(c1C#N)CC(C)(C)NC2(C)C	10	nt	2	0	0	36*
CCOC(=O)c1cnn2c(C)cc(-c3ccc(F)cc3)nc12	-5	-15	-1	2	60*	13
Oc1ccc2ccccc2c1CN1CCOCC1	1	-6	3	-4	10	4
CN(C)/C=C/C(=O)c1ccc(N2CCN(c3ncc(C(F)(F)F)cc3Cl)CC2)cc1	82	8	-2	1	2	40*
Cc1ccc(-c2nc(=O)[nH]c3ccccc23)cc1	-2	-5	1	-2	16	9
COc1ccc2nc(N(/N=C\c3cccs3)C(=O)c3cccc(F)c3)sc2c1	nt	-5	nt	nt	nt	nt
O=C(O)C1CCCC[C@H]1C(=O)Nc1ncc([N+](=O)[O-])s1 (stereo not given in full)	-2	-2	-1	2	-1	31*

High-throughput results (PubChem)
